Key:
Assay in all cases: DAPPL (digital affinity profiling via proximity ligation, sequencing); 10 mM Tris-HCl pH 7.5, 50 mM NaCl, 1 mM DTT, 4% glycerol, room temperature, 30 min; GST-TFs on glutathione beads, 16-mer random dsDNA library, 0.1% formaldehyde crosslink after washing; high values mean tight binding
Settings in all cases: protein: recombinant; tags: N-terminal GST; dsDNA, one strand shown
[1] = target: T1, ERF (Homo sapiens, UniProt P50548 1-548)
T1 sequence: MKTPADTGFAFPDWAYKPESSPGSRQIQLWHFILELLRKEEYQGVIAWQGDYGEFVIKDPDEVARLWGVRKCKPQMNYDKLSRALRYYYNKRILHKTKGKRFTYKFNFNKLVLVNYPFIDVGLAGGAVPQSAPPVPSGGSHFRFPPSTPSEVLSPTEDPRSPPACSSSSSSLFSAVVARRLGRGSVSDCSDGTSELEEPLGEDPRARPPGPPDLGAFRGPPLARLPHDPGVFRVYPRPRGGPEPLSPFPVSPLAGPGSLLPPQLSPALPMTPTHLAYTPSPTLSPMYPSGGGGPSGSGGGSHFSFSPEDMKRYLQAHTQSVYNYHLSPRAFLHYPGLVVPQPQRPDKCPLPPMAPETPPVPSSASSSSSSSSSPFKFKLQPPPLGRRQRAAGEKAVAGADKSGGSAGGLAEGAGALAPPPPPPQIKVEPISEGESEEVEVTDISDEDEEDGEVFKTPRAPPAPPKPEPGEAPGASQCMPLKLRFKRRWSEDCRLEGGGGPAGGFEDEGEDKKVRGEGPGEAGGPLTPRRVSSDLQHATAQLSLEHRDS
Outline: (§1)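 Binding signal is given per hexamer as its read frequency for a factor divided by its frequency in the tag-only sample. GST-fused human transcription factors were expressed in yeast, captured on glutathione beads, barcoded with DNA and pooled with that sample, then incubated with 200 nmole of a 16-mer random double-stranded DNA library in Tris/NaCl/DTT/glycerol buffer for 30 min at room temperature. The pools were then washed, crosslinked, proximity-ligated, amplified by PCR and sequenced on an Illumina NextSeq500.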

[2] = target: T2, ETV3L (Homo sapiens, UniProt Q6ZN32 1-361)
T2 sequence: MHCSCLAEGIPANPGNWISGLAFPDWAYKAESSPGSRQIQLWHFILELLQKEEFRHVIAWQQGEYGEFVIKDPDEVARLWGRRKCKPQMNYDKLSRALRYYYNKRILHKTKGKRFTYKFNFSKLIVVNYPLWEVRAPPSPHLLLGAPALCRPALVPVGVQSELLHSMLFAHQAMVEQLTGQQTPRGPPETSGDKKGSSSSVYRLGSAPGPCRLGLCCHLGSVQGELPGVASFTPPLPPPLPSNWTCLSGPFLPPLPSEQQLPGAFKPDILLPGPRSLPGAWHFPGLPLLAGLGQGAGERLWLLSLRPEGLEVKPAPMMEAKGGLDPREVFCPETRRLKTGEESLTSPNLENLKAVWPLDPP
Outline: as §1

[3] = target: T3, ETS2 (Homo sapiens, UniProt P15036 1-469)
T3 sequence: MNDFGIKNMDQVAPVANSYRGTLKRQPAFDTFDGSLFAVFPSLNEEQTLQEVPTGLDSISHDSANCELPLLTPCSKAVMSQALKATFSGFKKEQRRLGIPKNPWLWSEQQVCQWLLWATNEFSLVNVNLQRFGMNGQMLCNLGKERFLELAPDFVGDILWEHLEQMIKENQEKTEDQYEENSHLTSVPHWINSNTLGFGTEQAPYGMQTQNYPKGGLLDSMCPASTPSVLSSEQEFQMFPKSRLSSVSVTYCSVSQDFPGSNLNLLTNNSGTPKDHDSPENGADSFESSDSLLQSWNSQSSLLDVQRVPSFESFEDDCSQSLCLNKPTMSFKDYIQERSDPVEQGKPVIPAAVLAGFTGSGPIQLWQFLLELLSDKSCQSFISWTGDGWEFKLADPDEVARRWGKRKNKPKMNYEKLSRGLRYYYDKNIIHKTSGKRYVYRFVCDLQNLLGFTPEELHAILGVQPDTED
Outline: as §1

[4] = target: T4, SPDEF (Homo sapiens, UniProt O95238 1-335)
T4 sequence: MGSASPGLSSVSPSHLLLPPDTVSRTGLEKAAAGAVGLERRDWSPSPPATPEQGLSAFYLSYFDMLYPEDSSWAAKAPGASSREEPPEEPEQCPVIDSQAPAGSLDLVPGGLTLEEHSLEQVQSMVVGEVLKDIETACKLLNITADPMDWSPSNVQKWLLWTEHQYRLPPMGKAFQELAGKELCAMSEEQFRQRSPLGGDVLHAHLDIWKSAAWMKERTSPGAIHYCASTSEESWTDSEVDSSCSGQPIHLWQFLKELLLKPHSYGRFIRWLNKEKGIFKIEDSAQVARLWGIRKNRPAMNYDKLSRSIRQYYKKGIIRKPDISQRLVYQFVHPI
Outline: as §1

[5] = target: T5, ETV7 (Homo sapiens, UniProt Q9Y603 1-341)
T5 sequence: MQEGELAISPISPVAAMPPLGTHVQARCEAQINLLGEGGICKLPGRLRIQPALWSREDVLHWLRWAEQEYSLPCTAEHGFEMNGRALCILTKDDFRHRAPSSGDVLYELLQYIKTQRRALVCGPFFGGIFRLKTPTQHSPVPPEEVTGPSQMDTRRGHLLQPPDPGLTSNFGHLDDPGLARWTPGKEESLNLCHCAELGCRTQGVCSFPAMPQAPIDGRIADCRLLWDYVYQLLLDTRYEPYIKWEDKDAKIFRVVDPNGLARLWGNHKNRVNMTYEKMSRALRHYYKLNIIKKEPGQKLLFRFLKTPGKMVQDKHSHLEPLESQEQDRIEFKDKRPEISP
Outline: as §1

[6] = target: T6, ELF5 (Homo sapiens, UniProt Q9UKW6-2 1-255)
T6 sequence: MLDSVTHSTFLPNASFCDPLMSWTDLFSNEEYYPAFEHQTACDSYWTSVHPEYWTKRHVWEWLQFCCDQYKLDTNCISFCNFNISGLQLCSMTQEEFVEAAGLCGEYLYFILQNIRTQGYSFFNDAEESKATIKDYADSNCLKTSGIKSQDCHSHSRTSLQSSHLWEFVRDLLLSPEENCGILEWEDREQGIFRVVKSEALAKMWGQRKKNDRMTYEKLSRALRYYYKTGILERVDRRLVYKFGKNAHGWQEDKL
Outline: as §1

[7] = target: T7, ETV3 (Homo sapiens, UniProt P41162-2 1-143)
T7 sequence: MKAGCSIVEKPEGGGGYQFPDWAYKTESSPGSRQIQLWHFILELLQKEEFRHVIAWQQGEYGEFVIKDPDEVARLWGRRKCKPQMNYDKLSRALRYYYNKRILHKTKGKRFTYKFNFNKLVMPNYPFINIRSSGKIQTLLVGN
Outline: as §1

[8] = target: ETV6 (Homo sapiens, UniProt P41212 1-452)
ETV6, sequence (P41212 whole entry): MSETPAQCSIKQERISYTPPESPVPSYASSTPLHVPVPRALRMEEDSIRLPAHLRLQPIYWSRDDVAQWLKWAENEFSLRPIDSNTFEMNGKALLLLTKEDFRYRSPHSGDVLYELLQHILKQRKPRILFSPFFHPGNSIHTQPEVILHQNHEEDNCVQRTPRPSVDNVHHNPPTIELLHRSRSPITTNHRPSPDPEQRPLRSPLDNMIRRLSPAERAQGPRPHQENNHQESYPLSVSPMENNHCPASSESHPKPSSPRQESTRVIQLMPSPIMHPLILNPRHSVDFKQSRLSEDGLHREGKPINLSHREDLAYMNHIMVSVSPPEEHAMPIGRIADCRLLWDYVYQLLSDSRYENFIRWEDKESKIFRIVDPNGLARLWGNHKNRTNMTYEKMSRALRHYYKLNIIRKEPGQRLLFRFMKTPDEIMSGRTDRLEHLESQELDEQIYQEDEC
Outline: as §1

Sequence | binding signal [1] | binding signal [2] | binding signal [3] | binding signal [4] | binding signal [5] | binding signal [6] | binding signal [7] | binding signal [8]
TTTTTT | 1.18 fold enrichment (6-mer frequency, TF over GST control) | 1.18 fold enrichment (6-mer frequency, TF over GST control) | 1.09 fold enrichment (6-mer frequency, TF over GST control) | 1.22 fold enrichment (6-mer frequency, TF over GST control) | 1.26 fold enrichment (6-mer frequency, TF over GST control) | 1.14 fold enrichment (6-mer frequency, TF over GST control) | 1.2 fold enrichment (6-mer frequency, TF over GST control) | 1.11 fold enrichment (6-mer frequency, TF over GST control)
GCACAA | 1.16 fold enrichment (6-mer frequency, TF over GST control) | 1.08 fold enrichment (6-mer frequency, TF over GST control) | 1.12 fold enrichment (6-mer frequency, TF over GST control) | 1.05 fold enrichment (6-mer frequency, TF over GST control) | 1.09 fold enrichment (6-mer frequency, TF over GST control) | 1.1 fold enrichment (6-mer frequency, TF over GST control) | 1.14 fold enrichment (6-mer frequency, TF over GST control) | 1.11 fold enrichment (6-mer frequency, TF over GST control)
AAGCTC | 1.2 fold enrichment (6-mer frequency, TF over GST control) | 1.2 fold enrichment (6-mer frequency, TF over GST control) | 1.13 fold enrichment (6-mer frequency, TF over GST control) | 1.06 fold enrichment (6-mer frequency, TF over GST control) | 1.08 fold enrichment (6-mer frequency, TF over GST control) | 1.07 fold enrichment (6-mer frequency, TF over GST control) | 1.18 fold enrichment (6-mer frequency, TF over GST control) | 1.23 fold enrichment (6-mer frequency, TF over GST control)
ACTTAA | 1.26 fold enrichment (6-mer frequency, TF over GST control) | 1.16 fold enrichment (6-mer frequency, TF over GST control) | 1.19 fold enrichment (6-mer frequency, TF over GST control) | 1.17 fold enrichment (6-mer frequency, TF over GST control) | 1.27 fold enrichment (6-mer frequency, TF over GST control) | 1.16 fold enrichment (6-mer frequency, TF over GST control) | 1.17 fold enrichment (6-mer frequency, TF over GST control) | 1.21 fold enrichment (6-mer frequency, TF over GST control)
TGAACC | 1.08 fold enrichment (6-mer frequency, TF over GST control) | 1.2 fold enrichment (6-mer frequency, TF over GST control) | 1.24 fold enrichment (6-mer frequency, TF over GST control) | 1.16 fold enrichment (6-mer frequency, TF over GST control) | 1.06 fold enrichment (6-mer frequency, TF over GST control) | 1.09 fold enrichment (6-mer frequency, TF over GST control) | 1.12 fold enrichment (6-mer frequency, TF over GST control) | 1.11 fold enrichment (6-mer frequency, TF over GST control)
CACACT | 1.22 fold enrichment (6-mer frequency, TF over GST control) | 1.12 fold enrichment (6-mer frequency, TF over GST control) | 1.14 fold enrichment (6-mer frequency, TF over GST control) | 1.13 fold enrichment (6-mer frequency, TF over GST control) | 1.14 fold enrichment (6-mer frequency, TF over GST control) | 1.18 fold enrichment (6-mer frequency, TF over GST control) | 1.18 fold enrichment (6-mer frequency, TF over GST control) | 1.15 fold enrichment (6-mer frequency, TF over GST control)
